Results as given in the supplement of paper PMC6555819.

What was measured:
Assay in all cases: PBM binding z-score (relative to random genomic background probes); higher = stronger binding; sequences stand for … in GC…GCGATTGACAGCGTAGAATGAAGG
[1] = test system: PPARg:RXRa DBDmut IVT, anti-RXR (DBD mutation: RXRa K156A/R161A, NR concentration 270 nM, RXRa partner concentration 90 nM)
In short: (§1)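 Binding buffer was PBS pH 7.4 with 2% milk, 0.02% Triton X-100, 1 mM DTT, 0.2 mg/mL BSA and 0.4 mg/ml salmon testes DNA. In it, ligand-free nuclear receptor dimers were incubated 1 h on custom Agilent 4×180K protein-binding microarrays carrying double-stranded probes. Antibodies against each partner (one per run) detected binding, and z-scores were calculated against random background probes after regression normalization of scanned fluorescence.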

[2] = test system: PPARg:RXRa IVT, anti-PPARg (NR concentration 270 nM, RXRa partner concentration 90 nM)
In short: as §1

[3] = test system: PPARg DBDmut:RXRa IVT, anti-PPARg (DBD mutation: PPARg1 K132A/R137A, NR concentration 270 nM, RXRa partner concentration 90 nM)
In short: as §1

[4] = test system: PPARg DBDmut IVT, anti-PPARg (DBD mutation: PPARg1 K132A/R137A, NR concentration 270 nM)
In short: as §1

[5] = test system: PPARg homodimer (NR concentration 180 nM)
In short: as §1

[6] = test system: PXR homodimer (NR concentration 270 nM)
In short: as §1

[7] = test system: RARa:RXR (NR concentration 270 nM, RXRa partner concentration 90 nM)
In short: as §1

[8] = test system: RARa homodimer (NR concentration 270 nM)
In short: as §1

[9] = test system: RARb:RXRa (NR concentration 270 nM, RXRa partner concentration 90 nM)
In short: as §1

[10] = test system: RARb homodimer (NR concentration 270 nM)
In short: as §1

[11] = test system: RARg:RXRa (NR concentration 270 nM, RXRa partner concentration 90 nM)
In short: as §1

[12] = test system: RARg homodimer (NR concentration 270 nM)
In short: as §1

[13] = test system: RXRa DBDmut IVT, anti-RXR (DBD mutation: RXRa K156A/R161A, NR concentration 90 nM)
In short: as §1

[14] = test system: RXRa homodimer (NR concentration 180 nM)
In short: as §1

[15] = test system: THRa:RXRa (NR concentration 90 nM, RXRa partner concentration 90 nM)
In short: as §1

[16] = test system: THRa homodimer (NR concentration 90 nM)
In short: as §1

[17] = test system: VDR homodimer (NR concentration 270 nM)
In short: as §1

[18] = test system: PXR:RXRa (NR concentration 270 nM, RXRa partner concentration 90 nM)
In short: as §1

[19] = test system: VDR:RXRa (NR concentration 270 nM, RXRa partner concentration 90 nM)
In short: as §1

Sequence	PBM binding z-score [1]	PBM binding z-score [2]	PBM binding z-score [3]	PBM binding z-score [4]	PBM binding z-score [5]	PBM binding z-score [6]	PBM binding z-score [7]	PBM binding z-score [8]	PBM binding z-score [9]	PBM binding z-score [10]	PBM binding z-score [11]	PBM binding z-score [12]	PBM binding z-score [13]	PBM binding z-score [14]	PBM binding z-score [15]	PBM binding z-score [16]	PBM binding z-score [17]	PBM binding z-score [18]	PBM binding z-score [19]
TCTTATAGATCAATAGAGGTTAAGAAAGTGCGCT	1.88	0.653	0.623	0.528	1.11	0.488	1.99	0.901	1.03	1.22	1.04	0.633	0.906	1.75	2.49	0.125	0.336		
AATACAGGGTCACTTGGCCAGAGTAGGTACGAAT	2.55	4.18	1.56	1.27	1.58	0.166	4.1	0.292	4.23	3.25	5.22	5.19	3.11	5.25	3.37	1.15	2.85		
CGTCCAAGGTCATACGAGGTCAGTGAAGACAGAT	3.46	4.63	1.25	0.789	5.5	9.7	6.69	2.69	5.43	5.34	7.02	7.58	4.29	6.94	5.39	4.43	5.82		
ATATGTAGGTTAGCTGGCGTCATTCAGACTAGGC	6.56	5.58	1.28	0.35	0.334	-0.283	0.227	0.262	0.462	-0.15	0.427	0.556	-0.166	0.485	-0.223	-0.829	-0.39		
ATCGAAAGGTCGAAGGTGACTATACCCACCCGAA	0.283	2.43	0.926	0.616	2.37	0.106	4.31	0.973	3.79	2.48	4.16	3.63	1.17	4.99	2.33	0.209	0.592		
ATCGAAAGGGCGTGAGGTGAGTATACAGAAAGGC	-0.47	1.02	0.673	0.814	0.257	0.256	1.08	0.276	1.89	1.44	1.47	1.36	-0.0845	1.17	2.12	1.08	0.15		
AGAACGAGGGCAATGAGTTCATAGCACGGGTGGC	3.4	3.12	0.564	0.148	0.482	15.2	2.56	0.017	2.79	2.84	2.78	2.56	3.91	2.42	2.58	0.398	10.3		
ATATGTAGGTCAGCTGGGGTCATTCAGACTAGGC	8.08	8.21	5.33	2.2	4.29	5.2	6.74	1.6	4.57	5.26	6.13	6.32	2.43	6.85	5.44	3.41	5.57		
ATCGAAAGGTCGAAGGTGAGTCTACCCACCCGAA	0.133	2.34	0.449	0.43	1.56	0.264	4.57	-0.143	3.74	2.48	4.41	3.67	0.805	5.11	2.24	-0.0307	0.891		
TCTAGTAGGTCACGGAGGTCACACACGACGGGTA	7.04	8.61	4.06	4.54	5.46	7.52		1.12		4.79	7.29	7.88	2.43	7.26		3.15	4.8		
ATATTTAGGTTAGGGTCATTCAGAAAGTAGGGAA	5.81	5.68		3.04	4.04	2.43	4.64	4.29	3.73	3.47	4.06	3.55	2.76	4.71	4.2	3.85	4.22	4.34	4.6
CGAACTAGGTCACGAGGACAGTGAAGAGGTTGGA	8.67	8.88		1.07	2.21	0.184	3.07	0.4	4.39	3.75	4.91	5.66	1.48	3.85	3.84	2.61	0.957	1.87	2.75
CGTACTAGGTCAAAGGACAGTGAAAGGCGACGTA	7.43	8		1.47	2.5	0.0831	2.27	0.22	3.85	2.87	4.02	4.76	1.91	3.01	2.51	0.4	0.647	1.14	1.33
CGTCCAAGGTCAGAGAGGTCATTGAATGCCGAGT	2.72	3.6	0.144	-1.01	2.82	13.6	6.68	0.848		5.86	6.66	6.96	3.6	6.75		3.35	7.43		
TTACCAAGGTCAGCTGAGGTCGTTGATCCAACTC	2.24	3.75	0.41	0.114	1.8	3.87	4.4	0.314	5.06	4.61	5.52	6.14	2.79	4.69		3.51	4.14		
ATATGTCGGTTAGGGTCATTCAGAAAGTAGGGAA	2.03	3.18		2.25	3.91	2.06	5.07	1.86	3.32	3.22	3.91	3.09	2.46	4.81	4.36	3.4	4.14	4.88	4.56
CGAACTAGGTCACCAGGATAGTGAAGAGGTTGGA	8.36	8.68		2.4	2.57	-0.0879	2.59	0.146	4.2	3.4	4.23	5.43	1.26	3.14	3.3	1.45	0.463	1.4	1.93
